This experiment deals with VDR:RXRa (NR concentration 270 nM, RXRa partner concentration 90 nM). Nature of the experiment: PBM binding z-score (relative to random genomic background probes); higher = stronger binding; sequences stand for … in GC…GCGATTGACAGCGTAGAATGAAGG
Here is the method:
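Protein-binding microarray (Agilent 4x180K custom design, double-stranded 60-nt probes: 5' GC cap, 34-nt variable region, 24-nt constant primer region; full probe sequence given). Purified or IVT nuclear receptor:RXRα heterodimers (3:1 NR:RXRα, mostly 270:90 nM) or homodimers were incubated for 1 h in PBS with 2% milk and no ligand, then detected with Alexa488 antibodies. Fluorescence from o1-orientation probes (~5 replicates averaged) was converted to z-scores against 500 random hg19 background probes. Variable regions are seed direct-repeat (DR0–DR5) sites, all their single-nucleotide variants and half-site ablations.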
The sequence ACTAGCAGGCCAAGTCTGGGTCACTCAAACAAAG had a PBM binding z-score of 0.77.
The sequence CTAACTAGGTCAAAGGTCAAAGTCGAGCCAACCA yielded a PBM binding z-score of 6.59.
For GCATATTGGTAATACAAGGTGAAAGTCCGATTGT, the PBM binding z-score is -0.16.
For CGAACTTGGTCAAGGACAGTGAATCTCCGCACGC, the PBM binding z-score is -0.245.
For AACTCTAGGTAAAGATAGTTCAGTGAATGCAAAT, the PBM binding z-score was 0.688.
Consider TTACCAAGGTGAATGTCGTTGATCCCTCTGTAGA, for which the PBM binding z-score was determined as 0.328.
The sequence TCTTGTAGATCAGCAGGTTAATAAAGCTGGCCAA gave a PBM binding z-score of 0.526.
Sequence ATCGAAATGTCGAGGTGAGTATAGAGAAAGGGAA had a PBM binding z-score of -0.253.
In the case of ACTAGCAGGCCAAGTTTGGGTCACTGAAACAAAG, the PBM binding z-score was 0.731.
CTACCAAGGTGAACCAGGTCGTTGATTACTATTC returned a PBM binding z-score of 4.93.
For ATCGAAAGGTCGAGGTGAGTAGAGAGAAAGGGAA, the PBM binding z-score is 2.27.
TCATATAGGTGAAGGTGAAAGTCGAACGATATGA returned a PBM binding z-score of 0.278.
The same measure for TCTAGTTGGTCAAAGGTCACACCCTCGAAATGCG: 5.06; for CCAGACAGGTGAGAAGGTAACCCAGCCTCGATTA: -0.04.
Sequence CATACAGGGTCAGCTAGGCTAGAGTAGGGACGGC showed a PBM binding z-score of 3.
For ATCTCTAGGTAATAGTTCAGTGAATCCCGAGGAT, the PBM binding z-score came to 0.188.
For ACAGAGAGGTGATGAAGGTAACTCAGGCTATCAT, the PBM binding z-score is 0.7.
The same measure for GCATACAGGTGAAACGCAGGTAACTCAGGGTGGC: -0.304; for GCTTGTAGATCGAGGTTAAGAAAGACTAAGCTAA: 0.413.
Regarding TAGCCTAGGTCATGGGCGAGTATACCACGCGAAC, the PBM binding z-score came to 2.32.
Turning to ACTCGGAGGACAAAGGTCAGAGCAACGCCAGTGA, the PBM binding z-score was 3.39.
Take AGAATGAGGTTAAGATCAGGGACACAGAATACAT: the PBM binding z-score was determined as 1.93.
In turn, CGTCCAAGGTCAAAGATCAGTGAAGAGATGACGG returned a PBM binding z-score of 4.44.
ACTATTAGTTGTGACGAGGGCAACCGATAGGTTG: the PBM binding z-score stood at 0.506.
AATACAGGGTCGTCGTAGGCCAGAGTACGCACAG: the PBM binding z-score amounted to 2.62.
As to TTACCAACGTGAAAGGTCGTTGATGCACGCCTTG, the PBM binding z-score is 1.74.
AGAATGAGGTTATGAAGATCAGGGAATTGCGGTC registered a PBM binding z-score of 1.44.
As to CAAACTAGGCCAAAGGTCAAAGTCGAGCCAACCA, the PBM binding z-score was 4.89.
In the case of TCTGCTAGGTCAACGGTGGTCAGCTAATCTGCTA it was 1.95; in that of ATCCCTAGGTAAAGTTCAGTGAAAGATCGATAGA, 1.37; in that of ATATGTAGGTTACATCCGGGTCATTCATGCTATG, 4.1.
Sequence GCTAGTTGGACAGTAAAAGGTCACACACCGGTCG showed a PBM binding z-score of 3.84.
As to AGTCAAAGTTCAGGTCGAGGTAACGTAAAGCACG, the PBM binding z-score worked out at 3.41.
In turn, ACTAGCAGGCCCAGTTTGGGTCACTCAAACAAAG showed a PBM binding z-score of -0.198.
On to CCAGACAGGTGCGAAGGTAACTCAGCCTCGATTA, for which the PBM binding z-score was -0.435.
Sequence TCGAGTAGGTTACCATTGGGGCATTCAGCTTTCT registered a PBM binding z-score of 0.0183.
As for CCTAGCAGGCCAGTGTCACTCAAGCATTTCGCTT, the PBM binding z-score is -0.398.
In the case of TCTATAAGTTGAAGGGCAACCGACGAGTCCGTTT it was 1.07; in that of CGTAGTTGGTCAAGGTCACACACGCTATAGGTAC, 4.2.
On to TCTTGTAGATCAAGCAGGTGAAGAAAGCCTGAGT, for which the PBM binding z-score is 0.0815.

(Values after the supplement of paper PMC6555819.)
